High-throughput results deposited in PubChem BioAssay by National Center for Advancing Translational Sciences (NCATS).
Shown are actives, neighbours in structure and some others; about 4.8% of the full set was active somewhere.
DRD3 antagonist – antagonists of human D3 dopamine receptor. P35462. D3R cells, DiscoveRx beta-arrestin luminescence, antagonist mode; hits give low values. max response, negative = inhibition, %. 2.5% of 360,000 active. AID 652054; in the data active = max response below about -50%; inconclusive = no clear call, values can overlap the other calls; also: % is scaled to controls: 0 for no effect and ±100 for the full control effect
Target sequence (P35462 whole entry, looked up): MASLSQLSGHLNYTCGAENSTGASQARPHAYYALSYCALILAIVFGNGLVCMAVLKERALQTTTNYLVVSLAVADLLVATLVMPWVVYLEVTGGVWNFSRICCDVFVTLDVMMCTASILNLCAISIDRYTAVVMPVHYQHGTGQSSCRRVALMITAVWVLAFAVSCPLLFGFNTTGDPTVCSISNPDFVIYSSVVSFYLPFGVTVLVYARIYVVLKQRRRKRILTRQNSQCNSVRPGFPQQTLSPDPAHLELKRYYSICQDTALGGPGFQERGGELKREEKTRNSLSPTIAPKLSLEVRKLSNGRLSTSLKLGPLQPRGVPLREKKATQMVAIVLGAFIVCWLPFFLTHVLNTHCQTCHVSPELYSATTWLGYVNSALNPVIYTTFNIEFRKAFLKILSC
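Cells plated overnight at 1500 cells/well, then exposed to library compounds with dopamine controls for 90 minutes at 37 degrees C. DiscoveRx reagent added for 30–60 minutes at room temperature; luminescence read, quantitative HTS format.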
S2 tox – cell viability loss in ATXN counter-screen; S2 cells (HEK-293 line with an ATXN2-luciferase reporter) viability, CellTiter-Fluor protease fluorescence, 24 h; Potency, µM (series often up to 56.7 µM), most hits filed as cytotoxic; 0.49% of 400,000 active; AID 651635; also: potency is read from the fitted curve at half-maximal effect; nearly all actives have a fitted effect of over 40% in size
D3 ag – agonists of human D3 dopamine receptor. 0.58% of 410,000 active. D3R DiscoveRx beta-arrestin cells, luminescence, 90 min. max activation, %. AID 652048; in the data active = max activation above about 30%; also: 0% is about no effect
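Cells at 1500/well, incubated overnight, then treated with pinned compounds (dopamine as control) for 90 min at 37 degrees C. DiscoveRx reagent added for 30 - 60 minutes at room temperature; luminescence read.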
TGFb inhibitor – blocks TGF-b signaling | AID 588855 | 1.2% of 410,000 active | Potency, µM (titrated, usually from 46.1 µM), inactives show at the highest dose activity, negative = inhibition, actives largely listed as inhibitors | HepG2 CAGA-GFP TGF-b/SMAD3 reporter, GFP fluorescence, 18 h; TGF-beta stimulated, 500 pg/mL final; also: potency is read from the fitted curve at half-maximal effect; % is scaled to controls: 0 for no effect and ±100 for the full control effect; nearly all actives have a fitted effect of over 65% in size
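Per well, imaged GFP fluorescence of HEPG2 CAGA-GFP cells gives the signal; cells get compound, then TGF-beta (500 pg/mL final), 18 h at 37 degrees C; %Activity versus -TGF-beta and +DMSO controls.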
HepG2 viability – counter-screen for TGF-b inhibitors: cytotoxicity in HepG2 cells | HepG2 CAGA-GFP viability, ATP luminescence, 18 h | Potency, µM (doses to about 46.1 µM), for the others: at the highest dose activity change, negative = cytotoxicity, actives largely listed as cytotoxic | 0.76% of 410,000 active; also: potency is read from the fitted curve at half-maximal effect
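HepG2 CAGA-GFP cells (1000/well, DMEM with 1% FBS) received compound, then TGF-beta at 500 pg/mL final, and were incubated 18 hours at 37 degrees C. Viability was read by CellTiter-Glo luminescence. Media-only wells were set as complete cell-killing and DMSO as no toxicity.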
ATXN2 expr inh – ATXN2 expression inhibition. HEK-293 ATXN2-luciferase reporter, luminescence, 24 h. Potency, µM (top dose mostly 57 µM), for the others: at the highest dose activity change, negative = inhibition, most hits filed as inhibitors. 0.72% of 360,000 active; also: potency is read from the fitted curve at half-maximal effect; % is scaled to controls: 0 for no effect and ±100 for the full control effect; nearly all actives have a fitted effect of over 55% in size
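qHTS (up to 57 uM final) was run with 24 h compound exposure of reporter cells at 37 °C. Each well was multiplexed: SteadyGlo luminescence measured ATXN2-luciferase expression after a fluorogenic Gly-Phe-AFC viability readout (25 uM final).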
* hit, by the source's call; i = inactive; ? = inconclusive; . = not tested or not shown. Unless noted, calls follow the shape of the dose curve; as a rule, active = well fitted curve in the direction sought with a large enough effect; inconclusive = small, poorly fitted or top-dose-only effect, or another doubt; inactive = no such curve, though single readings can be large; an effect the other way counts as inactive or inconclusive.

SMILES	DRD3 antagonist	S2 tox	D3 ag	TGFb inhibitor	HepG2 viability	ATXN2 expr inh
Cc1cc(C)c(NC(=O)C2CCN(C(=O)N3CC(C)Oc4ccc(Cl)cc43)CC2)c(C)c1 (stereo unspecified)	.	?	24	-9%	-1%	?
O=C(CCN1CCN(c2ccccc2)CC1)Nc1ccccc1F	?	i	34*	2%	-1%	1%
Cc1cc(N2CCN(C)CC2)nc2ccc(NC(=O)c3ccc(C(C)(C)C)cc3)cc12	.	16µM*	-6	?	13µM*	?
O=C(Cn1c(=O)n2nc(-c3cccc(F)c3)nc2c2ccccc21)N1CCN(c2ccccc2F)CC1	.	i	-14	1%	12%	9%
CN(C)C(=O)CSc1cccc2cccnc12	?	?	-5	?	7.1µM*	?
C(=C\c1ccnc2ccccc12)/c1ccc2ccccc2n1	.	.	.	?	-58%	.
CC(C)N(c1ccccc1)c1ccc(NC(=O)CCl)cc1	-19	27µM*	-9	?	-119%	?
CCOC(=O)c1cnc2cc(-c3ccc(OCC)cc3)nn2c1-c1ccccc1	.	.	36*	-13%	1%	.
CCCCCCSc1cccc(-c2nc3ccc(C)cn3c2NCc2ccccc2)c1	108	?	14	?	-49%	0%
Cc1cccc(C)c1-n1nnnc1C(c1ccccc1OC(F)(F)F)N1CCN(C/C=C/c2ccccc2)CC1 (stereo unspecified)	-95*	i	-8	-28%	-10%	-16%
O=C1C(Cl)=C(Nc2ccc(O)cc2)C(=O)c2ccccc21	?	16µM*	-4	?	5.6µM*	16µM*
CC(C)(C)Cc1c(-c2ccc(F)cc2)nc2ccc(Cl)cn12	-4	?	-6	11µM*	-55%	-37%
Cc1cc(C)c(NC(=O)C2CCN(c3nnc(C)c4c(C)n(-c5ccccc5)nc34)CC2)c(C)c1	.	.	-24	?	20%	.
Cc1onc(-c2cccc(Cl)c2Cl)c1C(=O)O/N=C(\N)c1ccc([N+](=O)[O-])o1	3	i	3	?	-25%	-33%
OC1(c2ccc3c(c2)OCO3)CCN(Cc2ccc(F)cc2)CC1	-99*	i	-14	-10%	-10%	3%
CC(C)CCNC(=O)C(=O)Nc1c2c(nn1-c1ccc(Cl)cc1)CSC2	.	.	2	-7%	-2%	.
Cc1noc(C)c1S(=O)(=O)NCCc1csc2nc(-c3ccc(Cl)cc3)nn12	.	.	-8	-4%	-16%	.
CCc1nc2ccc(C(=O)Nc3cc(-c4ccccc4)ccc3OC)cn2c1N(CC)CCN(C)C	?	.	-6	?	14µM*	?
COc1ccc2nc(C)cc(N/N=C/c3ccccc3)c2c1	7	.	1	?	-100%	?
CCOC(=O)c1c(CN2CCN(C)CC2)oc2ccc(OC)cc12	-57*	i	-14	16%	-21%	-8%
C[C@@]12C(C[C@H](O)[C@@]34C[C@@H](CCC13)[C@@H](CO)C4=O)[C@](C)(C(=O)O)CC[C@@H]2O (stereo partly specified)	0	i	-9	-17%	0%	-17%
Cc1ccc(Cl)cc1N(C)C(=O)c1cc2ccc3cccnc3c2[nH]1	.	.	-5	11µM*	13µM*	.
Cc1cc(C=Nc2ccc(/C=C/c3ccnc4ccccc34)cc2)ccc1N(C)C	.	.	.	-13%	-40%	.
Cc1ccc(S(=O)(=O)NC2=C(N3CCN(Cc4ccccc4)CC3)C(=O)c3ccccc3C2=O)cc1	-60*	i	-35	-1%	-18%	4%
O=c1c2ccccc2c(/C=N/n2cnnc2)c(O)n1-c1ccccc1F	-5	.	-1	-19%	-4%	0%
SMILES	DRD3 antagonist	S2 tox	D3 ag	TGFb inhibitor	HepG2 viability	ATXN2 expr inh
COc1ccccc1NC(=O)COC(=O)c1ccc([N+](=O)[O-])s1	?	i	-7	?	-13%	.
CC(C)Cn1cc(NC(=O)NCc2cccc(Cl)c2)c2ccccc2c1=O	.	i	-8	-3%	-81%	-5%
CCOC(=O)C1(CCOc2ccccc2)CCN(Cc2ccc(O)c(OC)c2)CC1	?	i	-19	-9%	-49%	-13%
C=C1CCN(C(CC(C)C)C(=O)NCCCc2ccccc2)S(=O)(=O)c2ccccc21 (stereo unspecified)	.	.	.	11µM*	-33%	.
Cc1cc(C(=O)COC(=O)c2ccc[nH]c2=O)c(C)n1C1CC1	8	?	33*	8%	1%	42%
COc1ccc(-c2csc(N(CCCN(C)C)C(=O)c3ccccc3C)n2)cc1	-10	i	-25	?	10µM*	?
CC(=O)c1ccc(NC(=O)C2CCN(S(=O)(=O)c3ccc4c(c3)CCCN4C(=O)C3CCC3)CC2)cc1	.	i	1	-8%	-28%	6%
COc1ccc(C(=O)N(Cc2sccc2C)C2CCS(=O)(=O)C2)cc1Cl (stereo unspecified)	.	.	-15	.	-29%	.
O=C1C(=Cc2cccs2)C(=O)c2ccccc21	-8	i	-8	-2%	-24%	2%
Cc1cc(Br)c(OCc2ccc(C(=O)N/N=C/c3ccc[nH]3)cc2)c(Br)c1	?	?	-1	1.1µM*	-95%	-63%
CC(C(=O)O)c1ccc2c(c1)CC(=O)c1ccccc1S2 (stereo unspecified)	.	i	-13	.	.	?
CC(C)CS(=O)(=O)c1oc(-c2ccc(F)cc2)nc1S(=O)(=O)c1ccccc1	.	.	-19	3.2µM*	7.1µM*	.
Cc1ccc(OCC(=O)Nc2c(C(=O)c3ccc(Cl)cc3)oc3ccccc23)cc1C	.	.	-9	4%	-1%	.
CCCCCCc1cc2cc(C(=O)OCC)c(=O)oc2cc1O	5	i	4	2%	-28%	.
COc1ccccc1OCCCCN1CCN(C(c2ccccc2)c2ccccc2)CC1	-84*	?	-34	?	-45%	-32%
Cc1ccccc1-n1ncc2c(SCC(=O)NC3CCCC3)ncnc21	11	i	7	?	-2%	-15%
COc1cc(C(=O)N/N=C/c2ccsc2C)cc(OC)c1OC	-53*	i	-12	-2%	-3%	-2%
CCOC(=O)N1CCC(NC(=O)c2cc(C)c3c(C)nn(-c4ccccc4)c3n2)CC1	3	i	46*	1%	-12%	-11%
Cc1ccc(CNC(=O)CN(C)S(=O)(=O)c2ccc3c(c2)c(=O)n(C)c(=O)n3C)cc1	.	i	-6	-2%	-1%	4%
O=C(/C=C/c1ccccc1)NNC(=O)C1CC1	-7	i	0	14µM*	-102%	8%
